In the library only some 4.8% were active in any assay of this set; here they are far more common.
DAX1 inh-1: inhibits human nuclear receptor DAX1; P51843; HEK293 Gal4-DAX1 luciferase reporter, luminescence; inhibition, % at 6.75 µM; 340,000 compounds, 0.99% hits; AID 504766;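 active = inhibition above the mean over all tested compounds plus 3 SD, cut at about 4.2% in these data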;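 note: 0% = DAX1-transfected cells with DMSO and 100% = empty-vector control cells with DMSO; inhibition shows as a rise in luminescence from relieved DAX1 repression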
Target sequence (P51843 207-470 limits assumed): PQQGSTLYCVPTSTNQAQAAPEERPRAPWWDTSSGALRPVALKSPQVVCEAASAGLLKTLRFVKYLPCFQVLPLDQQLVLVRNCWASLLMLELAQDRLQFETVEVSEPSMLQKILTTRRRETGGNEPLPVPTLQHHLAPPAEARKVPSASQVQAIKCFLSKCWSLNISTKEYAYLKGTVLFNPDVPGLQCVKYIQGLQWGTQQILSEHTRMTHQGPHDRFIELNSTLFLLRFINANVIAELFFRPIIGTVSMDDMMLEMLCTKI
SMARCA2 activ: activators of SMARCA2 function. activation, % at 9.1 µM. MG213 cells, MMTV-luciferase reporter, dexamethasone, overnight. 370,000 compounds, 1% hits; in the data active = activation above about 7.8%;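 note: 0% = vehicle wells and 100% = reference activator wells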
ssDAF-12 act: S. stercoralis DAF-12 activation, primary screen | HEK293 ssDAF-12/GRIP1 lit1-tk-luc reporter, luminescence; % of 3 µM dafachronic acid response | activation, % at 6.8 µM | 370,000 compounds, 1% hits | AID 652126;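 active = activation above the mean over all tested compounds plus 3 SD, cut at about 0.9% in these data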;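 note: 0% = DMSO-only wells and 100% = 3 µM delta7-dafachronic acid wells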
hgDAF12 agonist: activates the H. glycines DAF-12 receptor ligand-binding domain. HEK293 GAL4-hgDAF12 UAS-luciferase reporter, agonist luminescence; normalized to butyrate control. activation, % at 6.8 µM. 370,000 compounds, 1.8% hits;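 active = activation above a cutoff set at the mean of all screened compounds plus 3 SD, cut at about 10% in these data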;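 note: 0% = DMSO wells and 100% = sodium butyrate wells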
DAX1 inh-2: blocks DAX1 repression of SF-1 activated StAR promoter; HEK293T StAR-luciferase reporter, SF-1/DAX-1 repression relief; inhibition, % at 6.8 µM; 370,000 compounds, 1.1% hits;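 active = inhibition above the mean over all tested compounds plus 3 SD, cut at about 3.6% in these data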;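 note: 0% = DAX-1 cells with DMSO and 100% = cells lacking DAX-1 with DMSO; higher inhibition means more luminescence from relief of DAX-1 repression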
hcDAF-12 act: H. contortus DAF-12 activation, primary screen; HEK293 hcDAF-12 lit1-tk-luc reporter, luminescence; 0% DMSO, 100% Δ7-dafachronic acid; activation, % at 6.8 µM; 370,000 compounds, 1.4% hits;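 active = activation above the mean of all tested compounds plus 3 SD, cut at about 5.5% in these data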;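 note: 100% = response to 3 µM Δ7-dafachronic acid high control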
SMARCA2 conf: SMARCA2 activation, confirmation screen; activation, % at 9.1 µM; shares compounds with SMARCA2 activ; 3,500 compounds, 30% hits; AID 652260; MG213 cells, MMTV-luciferase with dexamethasone, luminescence, overnight; MG213 cells expressing E1A, Rb sequestered; DMSO wells 0%, reference activator 100%;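 active = activation above its plate's cutoff, the mean activation of tested wells plus 3 SD, cut at about 7.9% in these data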
GAL4-VP16 Luc: GAL4-VP16 reporter activation counter-screen; shares compounds with SMARCA2 activ; HEK293 GAL4-VP16 pG5luc reporter, luciferase luminescence; scaled: DMSO wells 0%, SAHA wells 100%; activation, % at 9.1 µM; 3,500 compounds, 41% hits; AID 686939;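 active = activation above the solvent-only control well mean plus 3 SD, averaged across control plates, cut at about 5.2% in these data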
The depositor's hits bear a star; x = no result shown.

SMILES	DAX1 inh-1	SMARCA2 activ	ssDAF-12 act	hgDAF12 agonist	DAX1 inh-2	hcDAF-12 act	SMARCA2 conf	GAL4-VP16 Luc
CC(=O)c1ccc(Sc2nnnn2-c2ccccc2)c([N+](=O)[O-])c1	-1	8.6*	-1	6	0	-3	8	2
O=C(Nc1ccc2nn(-c3ccccc3)nc2c1)c1cccnc1	0	3	-1	3	1	-1	x	x
Cc1nn(-c2ccccc2)c2sc(C(=O)NCC3CCCO3)cc12 (configuration not stated)	x	-3	-2	-1	-2	0	x	x
COc1cc(-c2nnc(SCC(=O)NN=Cc3c[nH]c4ccccc34)n2-c2ccccc2)cc(OC)c1OC	x	-2	-1	-4	-3	1	x	x
COc1ccc(N/C(C)=C/C(=S)Nc2ccccc2)cc1	-1	12*	0	19*	1	10*	3	2
Clc1ccc(CSc2ccc(-c3ccco3)nn2)cc1	0	1	-1	6	0	1	x	x
N#Cc1c(Nc2ccccc2Cl)s[nH]c1=O	-1	8.8*	-2	-1	0	0	7	0
CN(C(=O)c1cc2sccc2n1C)C1CCCCC1	1	8.9*	-1	12*	1	3	2	7.5*
COc1ccc(C=Cc2ccc3ccccc3n2)c(OC)c1	1	-6	-2	-8	-2	0	x	x
CC1(C(=O)NS(=O)(=O)Cc2ccccc2)CCN1C(=O)Cc1ccc(-c2ccccc2)cc1 (configuration not stated)	x	8.3*	-1	1	0	0	-5	0
O=C1c2cccc3c(N4CCCCC4)ccc(c23)C(=O)N1CCO	-1	8.5*	0	6	0	1	7.8*	8.6*
C=CCn1c(O)c(C2=c3ccccc3=NC2=O)sc1=Nc1ccc(O)cc1	2	9.6*	0	2	0	4	-2	-1
N#Cc1c(Nc2ccccc2C(F)(F)F)s[nH]c1=O	x	3	-2	0	0	-1	x	x
COc1ccc([C@H]2N[C@]3(CCCN(Cc4ccco4)C3=O)[C@H]3C(=O)N(Cc4ccccc4)C(=O)[C@@H]23)cc1	0	9.0*	-1	-1	-1	-1	-4	0
Cc1ccc(-n2nc3c(c2NC(=O)c2cccs2)CS(=O)(=O)C3)cc1	0	14*	-1	0	1	5	1	0
Cc1nc(NC(=O)/C=C/c2ccccc2)sc1C(=O)N(C)C	0	10*	-1	10*	1	4	3	6.2*
COc1cccc(C(=O)NCCSc2ccc(C)cc2)c1	0	-1	-1	-1	-1	-1	x	x
CCOC(=O)[C@]12CCCC=C1N(CCCOC)C(=O)[C@@H]2CC(=O)NCc1cccc2ccccc12	x	1	-1	-2	0	-2	x	x
COc1ccc(NS(=O)(=O)c2ccc(NC(=S)NC(=O)c3cccc(F)c3)cc2)nn1	-1	8.2*	-1	0	0	0	0	0
Cc1ccc(NC(=O)Nc2cnccn2)cc1	2	10.0*	0	8	4.3*	0	4	4
CCC(NC(=O)c1ccc2c(c1)c(C)c(C)n2Cc1ccc(Cl)cc1)c1ccccc1 (configuration not stated)	x	0	-1	3	-3	1	x	x
O=C(O/N=C1\CCCc2ccccc21)c1ccc(F)cc1	0	9.7*	0	1	0	1	5	-1
O=C1C(c2ccccc2)c2ccccc2N1Cc1ccccc1 (configuration not stated)	1	-4	-1	0	-1	-1	x	x
COC(=O)C1=C(C)N(Cc2ccccc2C(F)(F)F)C(=NCc2ccc3c(c2)OCO3)NC1c1ccccc1 (configuration not stated)	x	-1	-1	0	0	0	x	x
CCCCOC(=O)Nc1nnc(C(C)C)s1	5.7*	8.0*	-1	11*	2	3	8.6*	10.0*
SMILES	DAX1 inh-1	SMARCA2 activ	ssDAF-12 act	hgDAF12 agonist	DAX1 inh-2	hcDAF-12 act	SMARCA2 conf	GAL4-VP16 Luc
S=C(NCCc1ccccc1)N1CCN(C(=S)NCCc2ccccc2)CC1	-1	1	-1	0	1	-1	x	x
Cc1cc(=O)oc2cc(OCCc3ccccc3)ccc12	-1	8.6*	0	2	0	4	8.7*	21*
CCOc1ccc(CCN2C(=O)C3C4CCC(O4)C3C2=O)cc1OCC (configuration not stated)	3	10*	0	0	0	-1	0	0
O=c1c2c(nc3cc(-c4ccc(Cl)cc4)[nH]n13)CCS2	3	13*	0	11*	3	4	8.6*	7.6*
Brc1ccc(Cn2c(-c3ccc(Br)o3)nc3ccccc32)o1	0	12*	-1	0	1	-2	8.1*	2
COc1cc(N)c(Cl)cc1C(=O)OCC(=O)N1c2ccccc2NC(=O)C1(C)C	-1	9.1*	-1	-1	0	0	0	0
Cc1ccc(CN2CCCCC(NC(=O)Nc3cccc(F)c3)C2=O)cc1 (configuration not stated)	x	-2	-1	-1	1	-1	x	x
Cc1cc(C)cc(OCC(=O)NNC(=O)c2ccccn2)c1	-1	6	-1	-5	0	-2	x	x
COc1cccc(CC(=O)Nc2ncc(C)s2)c1	-1	2	0	2	0	1	x	x
COc1cc(/C=N/N=C2/NC(=O)C(Cc3ccccc3)S2)ccc1O (configuration not stated)	1	9.0*	-2	4	1	-1	6	5.3*
O=C(NC(=S)Nc1ccccc1[N+](=O)[O-])c1ccccc1Cl	0	3	-1	7	1	0	x	x
C/C(NC(=O)c1ccccc1)=C1/C(=O)CC2C1C2(C)C (configuration not stated)	0	8.0*	0	9	2	1	19*	5
O=C1CC(N2CCOCC2)=NC(=O)N1c1ccc(Br)cc1	x	-1	-1	-2	1	0	x	x
COc1ccc(NS(=O)(=O)c2ccc(NC(=S)NC(=O)c3cccnc3)cc2)nn1	x	0	-2	2	0	-1	x	x
COc1cc(OC)c(NC(=O)c2ccccc2F)cc1Cl	1	7	0	2	1	5	x	x
Cc1ccc(C)c(NC(=O)c2cc(-c3cc(C)c(C)cc3O)n[nH]2)c1	0	11*	-1	4	0	2	4	5.9*
O=C(NCc1ccco1)c1noc2c1CCCCC2	3	10*	-2	5	1	1	4	1

Assay outcomes: PubChem, The Scripps Research Institute Molecular Screening Center
